# According to publication PMC4552634, “A New Set of Chemical Starting Points with Plasmodium falciparum Transmission-Blocking Potential for Antimalarial Drug Discovery” (PLoS ONE, 2015):
# The campaign covered roughly 13,000 compounds. About 3,200 (25%) showed an effect of 50% or more. Some of the results follow.
# Tested on: P. falciparum stage V gametocytes
# Set-up: BacTiter-Glo ATP luminescence viability of purified stage V gametocytes in 384-well plates, per cent inhibition versus DMSO
# Conditions: 48 h, 5 µM; inhibitor
row,Structure (SMILES),% Inhibition
1,COc1cc(Nc2nccc(N3CCC(NC(=O)Nc4cc(C)ccc4C)C3)n2)cc(OC)c1OC (stereo not drawn) [TCMDC-133626],-44.43%
2,Cc1nc(N/C=C/c2ccc(O)cc2)cc(N2CCCC2)n1 [TCMDC-135162],20.32%
3,O=C(Nc1cn(-c2ccc(OCc3cccc(F)c3)c(Cl)c2)c2ncncc12)c1ccncc1 [TCMDC-135377],-11.19%
4,CCc1ccc(NC(=O)c2ccc(CN3CCCN(CC4CCCCC4)CC3)cc2)cc1 [TCMDC-136437],-21.72%
5,FC(F)(F)c1cccc2c(NN=Cc3ccccc3)ccnc12 [TCMDC-142025],48.45%
6,CCCC1CCNC(C(O)c2ccnc3ccc(OC)cc23)C1 (stereo not drawn) [TCMDC-138276],11.37%
7,COc1cccc(OC)c1C(=O)Nc1cccc(-c2nn3ccccc3c2-c2ccnc(Nc3cccc(F)c3)n2)c1 [TCMDC-135847],-55.46%
8,O=C(COc1ccc(Cl)c(Cl)c1)NCCCCCN1CCCN(C(=O)Nc2cc(Cl)cc(Cl)c2)CC1 [TCMDC-136293],78.53%
9,CC(C)c1ccc(NC(=O)NC2CCN(CCCCCNC(=O)/C=C/c3ccc(Cl)c(Cl)c3)CC2)cc1 [TCMDC-139389],-3.81%
10,COc1ccc(-c2ccc(NC(=O)c3ccc(Cl)cc3)cc2)cc1CN1CCCN(C)CC1 [TCMDC-132510],104.3%
11,COc1ccc(OC)c(CC2c3ccc(Br)c(O)c3CCN2C)c1 (stereo not drawn) [TCMDC-137439],12.74%
12,COc1cc2c(cc1C(F)(F)F)N(C(=O)Nc1cc(OC(F)(F)F)cc(-c3cccnc3)c1)CC2 [TCMDC-139046],-1.066%
13,CCN(CC)c1ccccc1CNC(=O)c1cc(Cl)c(N)cc1OC [TCMDC-131416],17.92%
14,COc1ccc2nccc([C@@H](O)CN3CCC(NCc4ccc5c(n4)NC(=O)CS5)C(F)C3)c2c1 (stereo partly drawn) [TCMDC-141718],-27.67%
15,Cn1cncc1C(=O)Nc1cccc(-c2cccc(-c3nc4ccc(C(F)(F)F)cc4[nH]3)c2)c1 [TCMDC-137061],89.86%
16,CN(C)CCCOc1ccc(CCCCc2ccc(Cl)cc2C(=O)c2ccccc2)cc1 [TCMDC-131856],31.42%
17,COc1ccc(NC(=O)c2ccc(Br)c(C)c2)cc1N1CCN(CCCc2c[nH]c3ccccc23)CC1 [TCMDC-139036],49.59%
18,O=C(Nc1ccc(Cl)cc1)c1ccc(S(=O)(=O)NCC2CCN(CC3CCCCC3)CC2)cc1 [TCMDC-132808],84.19%
19,CCN(CC)c1ccc2nc(N)nc(N)c2c1 [TCMDC-137860],-57.34%
20,Cc1[nH]c(C)c(-c2ccc(-c3ccc(OC(F)(F)F)cc3)cc2)c(=O)c1Cl [TCMDC-136060],114.3%
21,Cc1c(O)cccc1Nc1ccnc2ccc(C(F)(F)F)cc12 [TCMDC-138246],-8.539%
22,CC(C)C(NC(=O)c1c(F)cccc1F)C(=O)Nc1ccc(Cc2nc3ccccc3s2)cc1 (stereo not drawn) [TCMDC-125462],-3.098%
23,CC(=O)N(Cc1cccc(-c2ccc(CNCCc3ccccc3)cc2)c1)C1CCN(Cc2ccccc2)CC1 [TCMDC-140528],44.2%

row,Structure (SMILES),% Inhibition
1,Cc1nc2c(c(O)c1Cl)-c1ccc(Oc3cccc(C(F)(F)F)c3)cc1C2=O [TCMDC-136021],8.301%
2,O=C(Nc1ccc2c(c1)CN(Cc1ccc(N3CCCC3)o1)CCC2)c1cncs1 [TCMDC-134724],-13.68%
3,C=CCOC(=O)N1CCC(CNCc2ccc(-c3cccc(-c4nc5cccc(C)c5[nH]4)c3)cc2)C1.O=C(O)C(F)(F)F (stereo not drawn) [TCMDC-133039],9.6%
4,c1cc(OCCN2CCCC2)ccc1CNC1CCN(CC2CCCCC2)CC1 [TCMDC-141656],42.11%
5,O=C(NCCc1ccccc1)c1cc(-c2cccnc2)cnc1NCC1CC1 [TCMDC-136700],4.382%
6,CN(C)CCN(Cc1ccccc1)c1ccc([N+](=O)[O-])cc1C(F)(F)F [TCMDC-135372],16.64%
7,CC(C)(C)c1nn(-c2ccccc2)c2[nH]c(=O)c(CNCc3ccccc3)cc12 [TCMDC-123911],-3.272%
8,Cc1cccc2sc(N(CCCn3ccnc3)C(=O)C=Cc3cccs3)nc12 [TCMDC-124929],30.83%
9,CC(C)c1cc2c(ccc3nc(N)nc(N)c32)[nH]1 [TCMDC-137847],19.02%
10,CCCCN1CCN(Cc2cccc(NC(=O)c3ccc(Cl)c(Cl)c3)c2)CC1 [TCMDC-134615],-27.06%
11,O=C1CCCN1CCCNCc1ccc(-c2ccc(-c3nc4ccc(F)cc4[nH]3)s2)cc1 [TCMDC-132756],-11.94%
12,CC(O)C(=O)O.CCOc1ccc2nc3cc(N)ccc3c(N)c2c1 [TCMDC-123983],24.81%
13,O=C(NCCCCN1CCC(c2nc3ccccc3s2)CC1)c1cc2ccccc2[nH]1 [TCMDC-132779],6.014%
14,Cc1cccc2nc(-c3ccc(-c4cccc(CN5CCN(c6ccncc6)CC5)c4)s3)[nH]c12.O=C(O)C(F)(F)F [TCMDC-132917],20.85%
15,N#Cc1cnc2cc(-c3cnc(CNCCN4CCOCC4)s3)ccc2c1Nc1ccc(Oc2ccccc2)cc1 [TCMDC-138611],2.275%
16,COc1ccc2nc3cc(Cl)ccc3c(N)c2c1.Cl [TCMDC-125835],124.4%
17,Nc1nc(N)c2c(ccc3c2ccn3Cc2ccc(OCc3ccccc3)cc2)n1 [TCMDC-137336],29.32%
18,COc1ccc(-c2csc(C(=O)NC3CCC(N4CCC(c5ccccc5C)CC4)CC3)c2)cc1 (stereo not drawn) [TCMDC-134109],30.06%
19,COc1ccc(C=Cc2ccc(-c3c(C)[nH]c(C)c(Cl)c3=O)cc2)cc1OC [TCMDC-135788],33.6%
20,CC(C)CC(NC(=O)c1ccc(F)cc1)C(=O)N[C@H](/C=N/N1CCNC1=O)CC(C)C (stereo partly drawn) [TCMDC-136214],16.28%
21,COc1ccc2c(NN=Cc3cccnc3)cc(C)nc2c1 [TCMDC-142037],80.26%
22,CCN(CC)CCN(Cc1ccc(-c2ccc(C(F)(F)F)cc2)cc1)C(=O)Cn1c(CCc2cccc(F)c2F)nc(=O)c2cc(F)c(F)cc21 [TCMDC-141089],67.52%
23,CCC(C)CN1CCC(N(C)c2cc(NC(=O)c3ccc(F)cc3)ccn2)CC1 (stereo not drawn) [TCMDC-134951],19.56%

row,Structure (SMILES),% Inhibition
1,CCOC(=O)c1[nH]c(-c2ccc(Cl)cc2)nc1NC(=S)NCCCN1CCOCC1 [TCMDC-138877],37.64%
2,Cc1ccc(C(NC(=O)c2ccccc2)c2ccc3cccnc3c2O)cc1 (stereo not drawn) [TCMDC-125552],16.34%
3,COC(=O)C(Cc1ccccc1)C(CSCc1ccc(OC)cc1)C(=O)N[C@@H](C(=O)OC(C)(C)C)c1ccc(C(C)(C)C)cc1 (stereo partly drawn) [TCMDC-131235],8.806%
4,CC(=O)c1ccc2c(c1)C(NC(=O)c1cccc(Cl)c1Cl)C(CO)C(C)(C)O2 (stereo not drawn) [TCMDC-138988],-12.37%
5,O=C(Nc1ccc(Cl)c(C(F)(F)F)c1)Nc1ccc(Cl)c(C(F)(F)F)c1 [TCMDC-137559],-42.31%
6,Fc1ccc(Nc2ccnc3cc(I)ccc23)c(Cl)c1 [TCMDC-138387],14.07%
7,N#Cc1ccc(NC(=O)NC2CCN(CCCCCNC(=O)/C=C/c3ccc(Cl)c(Cl)c3)CC2)cc1 [TCMDC-135705],-23.68%
8,CC(=O)N(C)C1CCN(Cc2cccc(-c3ccc(-c4nc5ccc(C(F)(F)F)cc5[nH]4)cc3)c2)C1 (stereo not drawn) [TCMDC-133884],-40.19%
9,O=C(Nc1ccc(Cl)c(Cl)c1)N[C@H]1CCN(CCCCCNC(=O)C2CC2c2ccc(Cl)c(Cl)c2)C1 (stereo partly drawn) [TCMDC-136266],-8.426%
10,CO/N=C(\C)c1ccc2c(c1)CCN(CCC1CCC(NC(=O)/C=C/c3ccc(F)cc3)CC1)CC2 (stereo not drawn) [TCMDC-139922],-74.19%
11,N=C(N=C(NCCCCCCNC(=NC(=N)Nc1ccc(Cl)cc1)N1CCCCC1)N1CCCCC1)Nc1ccc(Cl)cc1 [TCMDC-131811],119.8%
12,COc1ccc2nccc([C@@H](O)CN3CCC(NCCOc4c(C)cccc4F)CC3)c2c1 [TCMDC-140657],37.85%
13,Cc1cc(CN2CCC(N3CC(c4ccccc4)(c4ccccc4)OC3=O)C2)ccc1O (stereo not drawn) [TCMDC-136072],-30.84%
14,CC(C)CC(=O)N1CCNC[C@@H]1C(=O)NCc1ccc(Cl)c(Cl)c1 [TCMDC-141242],45.03%
15,CCOc1ccc(CCCON2C(N)=NC(N)=NC2(C)C)cc1 [TCMDC-131754],18.76%
16,COc1nc2c(CCN3CC[C@H](NCc4cc(C#N)c5c(c4)OCCO5)[C@H](O)C3)ccnc2cc1F [TCMDC-135968],5.29%
17,Cn1cnc2c(Nc3ccncc3)nc(-c3ccc4ccccc4c3)nc21 [TCMDC-141131],-3.392%
18,Cc1ccc2ccncc2c1N [TCMDC-138025],-56.11%
19,O=C(Nc1ccccc1)NC1CCN(CCC2(c3ccc(Cl)c(Cl)c3)COCN(C(=O)c3ccccc3)C2)C1 (stereo not drawn) [TCMDC-141759],59.82%
20,CCCC[C@@H](C(=O)NCCc1ccc(Cl)cc1)N1C(=O)CCC1C(=O)Nc1ccc(Cl)c(Cl)c1 (stereo partly drawn) [TCMDC-141410],67.56%
21,O=C(Nc1ccc(Oc2ccccc2)cc1)N(Cc1ccc(-c2cccc(CN3CCNCC3)c2)cc1)C1CCN(Cc2ccccc2)CC1 [TCMDC-139637],111.2%
22,Cc1cc(=O)c(-c2ccc(Oc3cccc(Cl)c3)cc2)c(C)[nH]1 [TCMDC-137265],67.32%
23,CCOC(=O)c1cc(C(=O)NCCCCN2CCC(c3ccc(CC)cc3OCC)CC2)ccc1-c1ccc(C(F)(F)F)cc1 [TCMDC-138755],83.47%
